Test system: Sam68 (KHDRBS1)
Test: compounds binding KHDRBS1 protein – biochemical, small-molecule microarray, 635 nm fluorescence, primary screen (AID 1125);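 further: score merges 667 nm channel intensity with signal to noise over triplicate slides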
Settings: higher = more signal

| Structure (SMILES) | composite z-score |
| --- | --- |
| C=CCc1cccc([C@@H]2[C@@H](C)CC[C@H]3C(=O)N4[C@H](c5cccc(CC=C)c5)[C@@H](C)CC[C@H]4C(=O)N23)c1 | 0.55 |
| CCCCCCc1nc(C2CC2)c(C)c2c1[Si](C(C)C)(C(C)C)OC2 | -1.28 |
| CC(C)(C)OC(=O)CC[C@]1(C(=O)NCCN2CCOCC2)N=C(c2ccc(OCCCO)cc2)O[C@H]1c1ccccc1CN=[N+]=[N-] | 1.32 |
| CCOC(=O)C[C@H]1[C@H](OC(=O)c2ccccc2-c2ccccc2)[C@@H](NC(=O)c2ccc(-c3ccccc3)cc2)c2cc(OCCCO)ccc2N1C(=O)Cc1ccc(OC)cc1 | 0.406 |
| C=CCN1C(=O)[C@@]2(Cc3ccccc3)N=C(c3ccc(OCCCO)cc3)O[C@H]2c2ccccc21 | 1.29 |
| C=CCC(OC(C)=O)[C@@H]1[C@@H](N(Cc2cc3ccccc3o2)C(=O)c2ccc(C)cc2)c2cc(OCCCO)ccc2N1C(=O)c1ccc2ccccc2n1 (stereo partly specified) | 0.0268 |
| C=C(C(=O)CC[C@H](OC(=O)c1ccccc1-c1ccccc1C(=O)O)c1ccc(CO)o1)C(C)C | 1.26 |
| O=C(CS)NCCCCCNC(=O)[C@H]1C[C@H]2C(=O)N3CCC[C@H]3C(=O)N2[C@H]1c1ccc(O)cc1 | -0.305 |
| N#Cc1ccc(NN2C(C(O)CCc3ccccc3)C=CC3C(=O)N(c4ccccc4)C(=O)C32)cc1 (stereo unspecified) | 0.924 |
| O=[N+]([O-])c1ccc(C[n+]2ccc3ccc(O)cc3c2)o1 | 0.534 |
| Cc1ccc(S[C@]2(C(=O)NC(C)C)CC(=O)N(Cc3cc(C(F)(F)F)cc(C(F)(F)F)c3)[C@@H]2c2ccc(CO)cc2I)cc1 | -0.733 |
| COC(=O)[C@@]1(Cc2ccccc2N=[N+]=[N-])N=C(c2ccc(OCCCO)cc2)O[C@H]1c1ccccc1CN=[N+]=[N-] | 1.22 |
| O=C(NCc1ccccc1)c1ccc(Br)cc1[N+](=O)[O-] | 0.604 |
| C=C(COC)/C(=C/C[C@H](OC(C)=O)c1ccc(OCCO)cc1)c1cnc2ccccc2c1 | 1.27 |
| COc1cc2c(cc1OC)CN(C(=O)[C@H]1[C@@H]3C(=O)O[C@@H](c4ccccc4)[C@@H](c4ccccc4)N3[C@@H](c3ccccc3OCCO)[C@]13C(=O)Nc1ccc(C#CC4(O)CCCCCC4)cc13)CC2 | 1.3 |
| COCCOC(=O)N1C(=O)[C@@]2(c3cc(C#CCCO)ccc31)[C@H](c1ccc(O)cc1)N1[C@H](c3ccccc3)[C@H](c3ccccc3)OC(=O)[C@H]1[C@@H]2C(=O)Nc1nc2ccccc2s1 | 1.29 |
| CC[C@H]1C2=C3C(CC[C@H]4C(OC)OC[C@](C)([C@@H]34)N(C(=O)OC(C)(C)C)C2)C(CO)C1CO (stereo partly specified) | 1.29 |
| CN(C)C(=O)[C@@]1(Cc2ccccc2N=[N+]=[N-])N=C(c2ccc(OCCCO)cc2)O[C@H]1c1ccccc1CN=[N+]=[N-] | 1.29 |

| Structure (SMILES) | composite z-score |
| --- | --- |
| CC(C)[C@H]1NC(=O)[C@@]23C(=O)N[C@@H](Cc4ccccc4)C2[C@H](C)[C@@]2(C)O[C@H]2C3/C=C/C/C=C\CNC(=O)[C@H](C)NC1=O (stereo partly specified) | -0.762 |
| O=C1c2ccccc2[C@](Cc2ccccc2I)(C(=O)NCc2ccccc2)[C@H](c2ccc(CO)cc2)N1Cc1ccccc1C(F)(F)F | 0.514 |
| O=C1c2ccccc2[C@](Cc2ccccc2I)(C(=O)NCC(F)(F)F)[C@H](c2ccc(CO)cc2)N1Cc1ccccc1C(F)(F)F | 1.32 |
| CCC1=C2CN(Cc3ccccc3Br)[C@@H]([C@@H](O)Cc3ccccc3)C2C=CCC1 (stereo partly specified) | 1.3 |
| C=CCc1cccc([C@H]2N[C@H](C(=O)O)CC[C@@H]2C)c1 | 0.538 |
| COC(=O)C1=CC(c2ccc(CO)cc2)=CC(c2cccs2)N(Cc2cccc(OC(F)(F)F)c2)C=C1C(=O)OC (stereo unspecified) | 1.34 |
| C=C(CCCC)C(=O)CC[C@@H](OC(=O)c1cccnc1)c1cccc(OCCO)c1 | 0.789 |
| CO[C@H]1COC(=O)[C@H](Cc2ccccc2)NC(=O)CC=C[C@@H](C)[C@H](OC)COC(=O)CC=C[C@@H]1C | 0.588 |
| COCCOC(=O)N1C(=O)[C@@]2(c3cc(C#CCC(C(=O)OC)C(=O)OC)ccc31)[C@H](C(=O)N1CCN(c3ncccn3)CC1)[C@H]1C(=O)O[C@H](c3ccccc3)[C@H](c3ccccc3)N1[C@@H]2c1ccc(O)cc1 | 1.3 |
| CCCC=C(CCC)[C@@H](NS(=O)(=O)c1cccc(C(F)(F)F)c1)c1ccc(C(=O)OC)cc1 | 0.601 |
| NC(=O)[C@H]1[C@@H]2C(=O)O[C@@H](c3ccccc3)[C@@H](c3ccccc3)N2[C@@H](c2ccc(O)cc2)[C@]12C(=O)Nc1ccc(C#CCCO)cc12 | -1.09 |
| O=C(O)[C@@H]1Cc2c([nH]c3ccccc23)[C@@H](c2ccccc2)N1 | -0.188 |
| COc1cc2c(cc1OC)CN(C(=O)[C@@H]1[C@H]3C(=O)O[C@H](c4ccccc4)[C@H](c4ccccc4)N3[C@H](c3ccccc3OCCO)[C@@]13C(=O)Nc1ccccc13)CC2 | 1.2 |
| CCCC=C(CCC)[C@@H](NS(=O)(=O)c1ccc(-c2ccccc2)cc1)c1ccc(C(=O)OC)cc1 | -0.829 |
| O=C/C=C/c1ccccc1Cl | -0.764 |
| [N-]=[N+]=NCc1ccccc1[C@H]1OC(c2ccc(OCCCO)cc2)=N[C@@]1(Cc1ccccc1N=[N+]=[N-])C(=O)NCc1ccccc1 | 1.31 |
| O=C1c2ccccc2[C@](Cc2ccccc2I)(C(=O)O)[C@H](c2ccc(CO)cc2)N1C1CCCCC1 | 1.3 |
| C=CCC(OC(C)=O)[C@@H]1[C@@H](N(Cc2cc3ccccc3o2)C(=O)Cc2ccc(F)cc2)c2cc(OCCCO)ccc2N1C(=O)c1ccc(-c2ccccc2)cc1 (stereo partly specified) | -0.533 |

— PubChem BioAssay
